AMPAR-TARP mod – modulates AMPAR-stargazin complexes; HEK293 GluA2+stargazin, membrane potential dye (FDSS), glutamate EC50; hits were called plate by plate, in both directions; calls only at 30 µM; 40,000 compounds, 3.5% hits; AID 1259245;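 active = any of four per-well response measures lying three or more SD from its plate-wide compound average, in either direction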
GIRK2 act – Activates human GIRK2-containing potassium channels. P48051. HEK293 GIRK2/NPY4 cells, thallium flux fluorescence. activation (% efficacy), % for hits at 37.5 µM. 34,000 tested, under 10 active;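 active = primary screen hit, no activity in plain HEK293 cells, and in GIRK2-only cells above 5% efficacy rising with concentration; inactive = the rest, including fluorescent compounds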;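 also: efficacy is normalized control-subtracted fluorescence 15 s after thallium addition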
Target sequence (P48051 whole entry, looked up): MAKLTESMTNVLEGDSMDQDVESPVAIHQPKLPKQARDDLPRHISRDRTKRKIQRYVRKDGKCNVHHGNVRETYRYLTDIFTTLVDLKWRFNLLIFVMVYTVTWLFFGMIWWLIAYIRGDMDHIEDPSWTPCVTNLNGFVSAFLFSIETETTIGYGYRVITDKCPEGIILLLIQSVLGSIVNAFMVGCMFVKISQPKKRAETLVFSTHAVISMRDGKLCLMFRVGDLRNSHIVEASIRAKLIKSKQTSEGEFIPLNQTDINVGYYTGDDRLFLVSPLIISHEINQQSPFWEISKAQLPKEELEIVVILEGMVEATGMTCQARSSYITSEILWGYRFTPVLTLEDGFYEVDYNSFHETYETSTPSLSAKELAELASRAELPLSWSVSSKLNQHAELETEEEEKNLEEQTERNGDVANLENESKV
The depositor's hits bear a star; i = inactive; / = not tested or not shown; + = active, no number. The sample as a whole holds a higher share of hits than the screen did.

SMILES	AMPAR-TARP mod	GIRK2 act
Cc1noc(C)c1S(=O)(=O)NC1(c2nc(-c3cnccn3)no2)CCCCC1	i	i
COc1ccccc1OCC(=O)N1CCN(c2ncnc3c2nnn3-c2ccccc2)CC1	i	/
Cc1ccc([N+](=O)[O-])cc1NC(=O)c1ccc(C(C)(C)C)cc1	+	i
CCOc1ccc(C(=O)Nc2cccc(-c3cnc4n3CCC4)c2)cc1	+	i
NC(=S)c1cc2ccc(O)cc2oc1=O	i	/
O=C(NCC(c1cccs1)N1CCOCC1)c1c(F)cccc1Cl (centres undefined)	i	i
CN(Cc1ccco1)S(=O)(=O)c1ccc(C(=O)Nc2nc(-c3ccc4c(c3)OCO4)cs2)cc1	i	/
COc1ccc(CNC(=O)N2CCN(c3ncnc4c3nnn4C)CC2)cc1	/	i
Cc1cc(C)cc(OCC(O)CN2CCN(Cc3ccc4c(c3)OCO4)CC2)c1 (centres undefined)	i	/
CS(=O)(=O)Nc1cccc(NC(=O)COc2ccc3c(c2)C(=O)CC3)c1	i	i
Cn1c(=O)c2c(nc(N3CCOCC3)n2CCCc2ccccc2)n(C)c1=O	i	/
CCOC(=O)C1CCN(C(=O)C2(c3cccs3)CCOCC2)CC1	i	i
C=C(C)CN1CCN(c2cc(C)nc3c4c(C)cc(C)nc4nn23)CC1	+	i
CC(=O)Nc1ccc2c(c1)CC(=O)N2C	i	/
Cn1c(=O)[nH]c(=O)c2c1nc(N1CCNCC1)n2CC(O)COc1ccc(Cl)cc1 (centres undefined)	+	/
COc1ccccc1C(=O)NCCNc1ccc(C)nn1	i	i
CC(=O)N1CCc2c(sc(NC(=O)c3ccc(S(=O)(=O)C(C)C)cc3)c2C(N)=O)C1	+	i
O=C(c1ccc2ccccc2c1)N1CCOC(c2ccccc2)C1 (centres undefined)	/	i
COC(=O)c1c(NC(=O)c2cc(C)no2)sc2c1CC(C)(C)NC2(C)C	/	i
COc1cc(C2NC(=O)NC(O)(C(F)(F)F)C2C(C)=O)ccc1OCc1ccccc1 (centres undefined)	+	/
O=C1c2cc(NS(=O)(=O)c3ccc(Br)s3)ccc2OCCC2CCCCN12 (centres undefined)	i	/
COc1ccc(-c2nc3c(c(=O)c4ccccc4n3C)c(=O)n2CC(C)C)cc1	i	/
COc1cc(OC)c(NC(=O)Cn2nc3c(cc2=O)CCCC3)cc1Cl	+	i
CCCCOc1ccc(C(=O)N2CCC3(CC2)NC(=O)N(Cc2ccc(C)cc2)C3=O)cc1	i	i
CCOc1ccccc1C(=O)NCC(O)(c1ccccc1)C1CC1 (centres undefined)	+	/
SMILES	AMPAR-TARP mod	GIRK2 act
O=C(CN1C(=O)c2ccccc2S1(=O)=O)NC1CCCCCC1	i	i
COc1cccc2cc(C(=O)N(Cc3ccsc3)Cc3ccccn3)oc12	/	i
Cn1cccc1C(O)CNS(=O)(=O)c1ccc2c(c1)OCCO2 (centres undefined)	i	i
CC(C)(C)c1ccc(S(=O)(=O)NCC(=O)N2CCOC(c3ccccc3)C2)cc1 (centres undefined)	/	i
CCCNC(=O)CCCCn1c(=O)c2ccccc2n(CC(=O)Nc2ccccc2Cl)c1=O	+	i
CCC(CC)C(=O)NCCNc1ccc(Nc2cccc(C)n2)nn1	+	i
COc1ccccc1-c1c(C)nn2c(N3CCN(Cc4ccccc4)CC3)cc(C)nc12	i	i
CCS(=O)(=O)NCC1(c2cccs2)CCOCC1	+	i
Cc1ccc(S(=O)(=O)NCCNc2cc(N3CCCC3)nc(C)n2)c(C)c1	/	i
COc1cccc(NC(=O)Nc2ccc(N3CCCS3(=O)=O)cc2)c1	i	i
Cc1cccc(-n2nnc(C(=O)NC3CCCCC3)c2N)c1	+	i
CCOCCn1c(N2CCN(CC)CC2)nc2c1c(=O)[nH]c(=O)n2C	i	/
Cn1cc(C(=O)N2CCCCCC2)cc(NC(=O)c2cccc(C(F)(F)F)c2)c1=O	i	/
CCNC(=O)CSc1nc(-c2ccccc2)c(NC(=O)C(C)(C)Oc2ccc(Cl)cc2)s1	+	i
O=S(=O)(NCC(O)(c1ccco1)C1CC1)c1ccc(F)c(Cl)c1 (centres undefined)	+	i
CN1CCC(CNS(=O)(=O)c2ccccc2Br)CC1	i	i
O=C(NCCN1CCC(c2cccs2)CC1)C(=O)Nc1cc2c3c(c1)CCC(=O)N3CCC2	i	i
COC(=O)NCC(O)Cc1ccccc1 (centres undefined)	i	i
CCOC(=O)Nc1ccc2c(c1)NC(=O)C(C)(C)CO2	i	i
COc1cc(NC(=O)NCC(O)c2cccn2C)cc(OC)c1OC (centres undefined)	i	i
Cn1cc(C(=O)N2CCCCCC2)cc(NC(=O)c2ccccc2Cl)c1=O	+	/
Cc1cc(Nc2ccccc2)nc(N2CCN(C(=O)c3ccc4c(c3)OCO4)CC2)n1	i	/
Cn1cccc(C(=O)NCC(O)(c2ccccc2)C2CC2)c1=O (centres undefined)	i	/
CCc1nc2ccccc2n1CCOc1ccccc1	i	/
CN(c1ccsc1C(=O)Nc1cccc(Cl)c1)S(=O)(=O)c1ccccc1	i	i
SMILES	AMPAR-TARP mod	GIRK2 act
COc1ccc(C)cc1S(=O)(=O)N1CC(C)CC(C)C1 (centres undefined)	i	/
COc1ccc(CCC(=O)NCC(O)c2ccc(C(F)(F)F)cc2)cc1 (centres undefined)	/	i
NC(=O)CSc1nc(-c2ccccc2)c(N)s1	i	i
COc1cc(NS(=O)(=O)c2ccc(F)cc2)ccc1N1CCCCC1=O	i	i
O=[N+]([O-])c1ccc(NS(=O)(=O)c2ccc3ccccc3c2)cc1	+	/
CSc1ccc(CC(=O)Nc2nc3ccc(F)cc3s2)cc1	i	/
CCOc1ccc2ccccc2c1C(=O)NCCc1ccsc1	+	i
COc1ccc(-c2cc3ccc4c(c3oc2=O)CN(Cc2ccco2)CO4)cc1	i	i
CSc1ncccc1C(=O)N1CCC(CNC(=O)/C=C/c2ccsc2)CC1	i	i
COc1cc(C)c(S(=O)(=O)NCCOc2ccc(-c3ccc(F)cc3)nn2)cc1C	+	i
CCOC(=O)CCC(=O)Nc1cccc(-c2cnc3n2CCC3)c1	+	i
Cc1cc(C)c(NC(=O)C2(c3cccs3)CCOCC2)c(C)c1	i	i
Cc1cc(N2CCN(Cc3ccccc3)CC2)nc(-n2cc([N+](=O)[O-])cn2)n1	+	i
COc1ccc(Nc2nc(N3CCCC3)c3ccccc3n2)cc1	+	/
COc1ccc(-c2ccc(OCCNS(=O)(=O)c3cc(C)c(OC)cc3C)nn2)cc1	i	i
